# Measured values taken from publication PMC7862700, “An all-to-all approach to the identification of sequence-specific readers for epigenetic DNA modifications on cytosine”.
# Legend:
# Assay in all cases: DAPPL (digital affinity profiling via proximity ligation, sequencing); 10 mM Tris-HCl pH 7.5, 50 mM NaCl, 1 mM DTT, 4% glycerol, room temperature, 30 min; GST-TFs on glutathione beads, 16-mer random dsDNA library, 0.1% formaldehyde crosslink after washing; high values mean tight binding
# FLI1 = biological target: T1, FLI1 (Homo sapiens, UniProt Q01543 1-452); conditions: protein: recombinant; tags: N-terminal GST; dsDNA, one strand shown
# T1 sequence: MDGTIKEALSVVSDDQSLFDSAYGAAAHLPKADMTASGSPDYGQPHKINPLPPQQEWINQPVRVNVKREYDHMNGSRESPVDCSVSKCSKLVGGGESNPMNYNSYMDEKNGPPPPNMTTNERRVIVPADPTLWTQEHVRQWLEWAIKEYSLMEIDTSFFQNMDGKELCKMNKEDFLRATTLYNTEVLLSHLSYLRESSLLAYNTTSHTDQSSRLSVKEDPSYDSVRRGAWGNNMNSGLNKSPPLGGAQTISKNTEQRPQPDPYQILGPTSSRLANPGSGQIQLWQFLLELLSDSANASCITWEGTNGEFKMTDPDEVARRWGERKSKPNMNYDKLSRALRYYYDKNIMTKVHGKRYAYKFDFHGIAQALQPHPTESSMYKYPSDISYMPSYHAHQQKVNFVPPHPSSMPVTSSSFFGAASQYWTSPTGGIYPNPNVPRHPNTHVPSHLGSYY
# Outline: (§1)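 A tag-only sample was pooled with DNA-barcoded human transcription factors that had been expressed in yeast as GST fusions and captured on glutathione beads. The pools were incubated for 30 min at room temperature with 200 nmole of a random double-stranded 16-mer DNA library in Tris/NaCl/DTT/glycerol buffer, then washed, crosslinked with 0.1% formaldehyde, proximity-ligated (BsaI/T4 ligase, 1 h, 37 °C), PCR-amplified and sequenced on an Illumina NextSeq500. Binding signal is each hexamer's read frequency for a factor divided by its frequency for the tag-only sample.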
# ELK1 = biological target: T2, ELK1 (Homo sapiens, UniProt P19419 1-428); conditions: protein: recombinant; tags: N-terminal GST; dsDNA, one strand shown
# T2 sequence: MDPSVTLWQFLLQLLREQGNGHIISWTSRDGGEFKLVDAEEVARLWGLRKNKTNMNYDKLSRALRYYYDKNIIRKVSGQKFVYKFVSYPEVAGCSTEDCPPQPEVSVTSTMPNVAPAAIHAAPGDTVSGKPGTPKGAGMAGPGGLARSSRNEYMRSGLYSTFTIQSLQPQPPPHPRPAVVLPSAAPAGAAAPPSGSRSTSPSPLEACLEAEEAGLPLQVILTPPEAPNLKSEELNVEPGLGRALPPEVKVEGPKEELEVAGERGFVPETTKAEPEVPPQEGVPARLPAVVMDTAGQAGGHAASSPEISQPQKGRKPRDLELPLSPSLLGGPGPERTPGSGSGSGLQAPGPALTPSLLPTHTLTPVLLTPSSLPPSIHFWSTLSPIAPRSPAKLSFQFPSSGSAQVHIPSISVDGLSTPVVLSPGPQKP
# Outline: as §1
# GABPA = biological target: T3, GABPA (Homo sapiens, UniProt Q06546 1-454); conditions: protein: recombinant; tags: N-terminal GST; dsDNA, one strand shown
# T3 sequence: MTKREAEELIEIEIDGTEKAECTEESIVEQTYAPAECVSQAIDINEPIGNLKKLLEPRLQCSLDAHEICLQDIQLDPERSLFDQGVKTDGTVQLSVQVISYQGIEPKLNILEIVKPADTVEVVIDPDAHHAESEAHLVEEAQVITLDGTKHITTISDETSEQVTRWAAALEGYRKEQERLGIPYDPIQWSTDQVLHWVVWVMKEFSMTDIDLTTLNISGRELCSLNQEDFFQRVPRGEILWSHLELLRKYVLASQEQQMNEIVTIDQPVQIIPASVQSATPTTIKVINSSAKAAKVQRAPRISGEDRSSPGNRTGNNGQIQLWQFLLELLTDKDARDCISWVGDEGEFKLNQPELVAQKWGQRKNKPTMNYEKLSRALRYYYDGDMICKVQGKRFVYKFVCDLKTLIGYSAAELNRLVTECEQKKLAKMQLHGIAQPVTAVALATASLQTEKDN
# Outline: as §1
# ERG = biological target: T4, ERG (Homo sapiens, UniProt P11308 1-479); conditions: protein: recombinant; tags: N-terminal GST; dsDNA, one strand shown
# T4 sequence: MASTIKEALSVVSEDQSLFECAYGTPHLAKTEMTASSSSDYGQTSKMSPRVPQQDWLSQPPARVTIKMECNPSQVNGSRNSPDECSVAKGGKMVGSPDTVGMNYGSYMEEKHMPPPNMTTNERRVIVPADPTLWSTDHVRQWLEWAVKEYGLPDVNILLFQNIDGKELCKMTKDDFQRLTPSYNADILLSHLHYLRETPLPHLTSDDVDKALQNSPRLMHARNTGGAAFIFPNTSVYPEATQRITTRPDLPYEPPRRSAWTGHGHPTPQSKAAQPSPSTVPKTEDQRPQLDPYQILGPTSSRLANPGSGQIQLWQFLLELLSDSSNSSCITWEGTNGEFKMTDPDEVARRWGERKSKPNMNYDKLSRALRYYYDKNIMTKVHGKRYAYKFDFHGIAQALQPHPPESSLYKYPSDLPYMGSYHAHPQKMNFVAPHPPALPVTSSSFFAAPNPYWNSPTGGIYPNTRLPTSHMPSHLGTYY
# Outline: as §1
# ELF1 = ELF1 (Homo sapiens, UniProt P32519 1-619); conditions: protein: recombinant; tags: N-terminal GST; dsDNA, one strand shown
# ELF1, sequence (P32519 whole entry): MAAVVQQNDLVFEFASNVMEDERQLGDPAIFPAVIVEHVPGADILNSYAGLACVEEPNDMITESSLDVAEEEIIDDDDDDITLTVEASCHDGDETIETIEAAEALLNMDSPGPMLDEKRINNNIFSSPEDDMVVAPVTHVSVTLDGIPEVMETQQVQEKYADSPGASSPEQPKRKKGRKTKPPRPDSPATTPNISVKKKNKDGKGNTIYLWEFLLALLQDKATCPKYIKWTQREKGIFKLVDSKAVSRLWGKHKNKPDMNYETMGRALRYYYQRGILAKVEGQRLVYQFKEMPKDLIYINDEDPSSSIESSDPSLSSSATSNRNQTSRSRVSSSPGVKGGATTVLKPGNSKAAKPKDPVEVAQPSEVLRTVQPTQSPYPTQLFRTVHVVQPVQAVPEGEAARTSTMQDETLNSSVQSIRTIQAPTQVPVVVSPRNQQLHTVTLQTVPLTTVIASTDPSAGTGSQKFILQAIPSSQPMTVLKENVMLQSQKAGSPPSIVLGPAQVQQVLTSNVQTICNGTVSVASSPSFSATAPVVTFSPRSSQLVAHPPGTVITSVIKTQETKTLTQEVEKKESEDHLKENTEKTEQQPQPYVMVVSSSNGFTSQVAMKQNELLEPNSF
# Outline: as §1
# EHF = biological target: T5, EHF (Homo sapiens, UniProt Q9NZC4 1-300); conditions: protein: recombinant; tags: N-terminal GST; dsDNA, one strand shown
# T5 sequence: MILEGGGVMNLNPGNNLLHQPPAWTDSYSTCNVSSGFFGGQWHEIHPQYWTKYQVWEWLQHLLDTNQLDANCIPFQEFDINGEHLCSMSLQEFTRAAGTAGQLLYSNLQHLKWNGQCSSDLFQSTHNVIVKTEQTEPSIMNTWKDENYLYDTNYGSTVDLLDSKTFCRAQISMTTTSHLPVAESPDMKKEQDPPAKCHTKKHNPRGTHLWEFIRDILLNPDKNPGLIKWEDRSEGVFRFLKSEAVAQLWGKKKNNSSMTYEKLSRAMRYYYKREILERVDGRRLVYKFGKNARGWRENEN
# Outline: as §1
# SPI1 = SPI1 (Homo sapiens, UniProt P17947 1-270); conditions: protein: recombinant; tags: N-terminal GST; dsDNA, one strand shown
# Outline: as §1
# SPIB = SPIB (Homo sapiens, UniProt Q01892 1-262); conditions: protein: recombinant; tags: N-terminal GST; dsDNA, one strand shown
# SPIB, sequence (Q01892 whole entry): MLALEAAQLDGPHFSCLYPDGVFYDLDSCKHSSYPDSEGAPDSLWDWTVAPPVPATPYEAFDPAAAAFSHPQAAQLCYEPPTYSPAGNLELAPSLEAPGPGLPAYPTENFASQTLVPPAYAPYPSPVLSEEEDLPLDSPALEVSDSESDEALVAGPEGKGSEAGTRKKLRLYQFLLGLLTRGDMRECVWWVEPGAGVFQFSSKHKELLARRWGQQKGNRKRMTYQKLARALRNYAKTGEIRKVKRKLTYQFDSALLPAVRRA
# Outline: as §1
# ELK3 = biological target: T6, ELK3 (Homo sapiens, UniProt P41970 1-407); conditions: protein: recombinant; tags: N-terminal GST; dsDNA, one strand shown
# T6 sequence: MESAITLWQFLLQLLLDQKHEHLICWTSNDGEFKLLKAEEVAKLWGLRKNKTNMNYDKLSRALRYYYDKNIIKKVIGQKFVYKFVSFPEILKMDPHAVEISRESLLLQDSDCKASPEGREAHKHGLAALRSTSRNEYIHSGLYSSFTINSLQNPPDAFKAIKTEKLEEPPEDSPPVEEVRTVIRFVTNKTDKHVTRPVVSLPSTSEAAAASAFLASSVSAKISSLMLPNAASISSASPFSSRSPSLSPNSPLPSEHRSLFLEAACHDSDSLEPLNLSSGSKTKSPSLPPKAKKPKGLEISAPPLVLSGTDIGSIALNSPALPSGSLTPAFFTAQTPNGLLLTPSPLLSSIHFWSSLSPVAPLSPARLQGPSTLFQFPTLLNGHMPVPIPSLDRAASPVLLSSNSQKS
# Outline: as §1
# FEV = biological target: T7, FEV (Homo sapiens, UniProt Q99581 1-238); conditions: protein: recombinant; tags: N-terminal GST; dsDNA, one strand shown
# T7 sequence: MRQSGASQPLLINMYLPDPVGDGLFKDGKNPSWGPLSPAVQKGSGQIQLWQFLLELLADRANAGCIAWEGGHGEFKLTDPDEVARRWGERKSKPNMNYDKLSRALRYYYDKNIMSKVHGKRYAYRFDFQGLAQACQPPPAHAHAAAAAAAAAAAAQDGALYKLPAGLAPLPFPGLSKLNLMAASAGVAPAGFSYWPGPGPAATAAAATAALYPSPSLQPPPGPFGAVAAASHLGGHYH
# Outline: as §1
# ETV5 = ETV5 (Homo sapiens, UniProt P41161 1-510); conditions: protein: recombinant; tags: N-terminal GST; dsDNA, one strand shown
# ETV5, sequence (P41161 whole entry): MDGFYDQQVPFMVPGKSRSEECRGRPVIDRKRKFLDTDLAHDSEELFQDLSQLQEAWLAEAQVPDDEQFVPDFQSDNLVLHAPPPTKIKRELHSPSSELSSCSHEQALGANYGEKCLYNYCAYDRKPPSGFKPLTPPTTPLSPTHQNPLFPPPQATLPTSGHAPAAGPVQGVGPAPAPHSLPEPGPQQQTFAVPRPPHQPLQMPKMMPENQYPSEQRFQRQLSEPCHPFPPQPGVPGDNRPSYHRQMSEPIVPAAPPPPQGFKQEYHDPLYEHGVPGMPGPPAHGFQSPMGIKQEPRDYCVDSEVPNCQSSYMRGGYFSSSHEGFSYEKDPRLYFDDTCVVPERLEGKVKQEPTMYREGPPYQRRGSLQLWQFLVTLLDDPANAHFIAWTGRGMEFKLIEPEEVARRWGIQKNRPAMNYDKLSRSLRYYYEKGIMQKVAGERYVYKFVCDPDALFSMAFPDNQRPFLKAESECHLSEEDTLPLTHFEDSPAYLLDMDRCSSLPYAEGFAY
# Outline: as §1
# HSF1 = HSF1 (Homo sapiens, UniProt Q00613 1-529); conditions: protein: recombinant; tags: N-terminal GST; chain copies: 3; dsDNA, one strand shown
# HSF1, sequence (Q00613 whole entry): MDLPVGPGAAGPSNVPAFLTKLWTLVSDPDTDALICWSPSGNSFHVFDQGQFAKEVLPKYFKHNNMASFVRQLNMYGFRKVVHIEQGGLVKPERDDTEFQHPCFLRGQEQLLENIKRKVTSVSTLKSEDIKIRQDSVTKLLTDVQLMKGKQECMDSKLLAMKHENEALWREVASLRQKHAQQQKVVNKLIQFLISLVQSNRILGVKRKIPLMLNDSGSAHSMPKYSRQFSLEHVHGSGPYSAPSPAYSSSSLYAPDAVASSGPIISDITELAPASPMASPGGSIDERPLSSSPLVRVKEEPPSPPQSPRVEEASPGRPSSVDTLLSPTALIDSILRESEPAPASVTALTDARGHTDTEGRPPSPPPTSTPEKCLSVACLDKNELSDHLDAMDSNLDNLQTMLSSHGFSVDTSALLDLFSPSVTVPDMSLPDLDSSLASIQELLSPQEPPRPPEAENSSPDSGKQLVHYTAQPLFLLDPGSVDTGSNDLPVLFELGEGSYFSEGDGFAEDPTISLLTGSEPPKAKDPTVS
# Outline: as §1
# SPIC = biological target: T8, SPIC (Homo sapiens, UniProt Q8N5J4 1-248); conditions: protein: recombinant; tags: N-terminal GST; dsDNA, one strand shown
# T8 sequence: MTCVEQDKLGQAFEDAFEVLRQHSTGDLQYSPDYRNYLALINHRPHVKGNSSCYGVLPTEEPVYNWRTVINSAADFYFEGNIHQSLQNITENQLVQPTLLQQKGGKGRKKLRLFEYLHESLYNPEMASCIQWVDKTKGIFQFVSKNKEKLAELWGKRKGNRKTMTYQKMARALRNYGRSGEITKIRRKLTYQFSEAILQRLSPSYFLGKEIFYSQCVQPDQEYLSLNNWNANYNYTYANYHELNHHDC
# Outline: as §1
# ELF4 = ELF4 (Homo sapiens, UniProt Q99607 1-663); conditions: protein: recombinant; tags: N-terminal GST; dsDNA, one strand shown
# ELF4, sequence (Q99607 whole entry): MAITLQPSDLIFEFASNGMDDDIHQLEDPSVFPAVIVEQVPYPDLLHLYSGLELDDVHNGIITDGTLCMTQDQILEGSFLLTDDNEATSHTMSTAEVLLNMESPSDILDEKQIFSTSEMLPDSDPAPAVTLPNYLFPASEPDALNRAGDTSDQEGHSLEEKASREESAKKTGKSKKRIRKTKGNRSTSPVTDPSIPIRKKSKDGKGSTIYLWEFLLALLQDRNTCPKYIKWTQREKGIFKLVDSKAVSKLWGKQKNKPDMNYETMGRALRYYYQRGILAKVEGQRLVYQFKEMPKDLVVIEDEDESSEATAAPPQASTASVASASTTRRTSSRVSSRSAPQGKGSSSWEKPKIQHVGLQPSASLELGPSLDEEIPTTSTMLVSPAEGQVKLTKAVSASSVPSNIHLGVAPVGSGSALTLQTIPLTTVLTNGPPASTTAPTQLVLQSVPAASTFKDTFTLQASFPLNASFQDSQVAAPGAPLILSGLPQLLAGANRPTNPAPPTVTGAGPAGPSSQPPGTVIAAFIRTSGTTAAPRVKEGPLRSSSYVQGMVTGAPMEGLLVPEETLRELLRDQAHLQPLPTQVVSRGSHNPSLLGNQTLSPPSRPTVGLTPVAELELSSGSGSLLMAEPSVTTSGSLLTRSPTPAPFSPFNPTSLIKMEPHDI
# Outline: as §1
# ELK4 = biological target: T9, ELK4 (Homo sapiens, UniProt P28324-2 1-405); conditions: protein: recombinant; tags: N-terminal GST; dsDNA, one strand shown
# T9 sequence: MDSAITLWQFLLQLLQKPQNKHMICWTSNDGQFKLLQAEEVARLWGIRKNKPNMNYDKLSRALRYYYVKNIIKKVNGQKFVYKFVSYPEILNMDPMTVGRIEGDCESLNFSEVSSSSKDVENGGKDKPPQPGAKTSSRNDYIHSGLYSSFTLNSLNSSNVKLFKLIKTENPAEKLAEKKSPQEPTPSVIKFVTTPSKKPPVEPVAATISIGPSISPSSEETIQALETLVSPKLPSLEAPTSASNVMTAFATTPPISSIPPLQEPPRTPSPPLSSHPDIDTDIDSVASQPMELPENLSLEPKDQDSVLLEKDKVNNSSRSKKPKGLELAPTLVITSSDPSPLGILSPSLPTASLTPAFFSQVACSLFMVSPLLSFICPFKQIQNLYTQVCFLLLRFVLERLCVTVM
# Outline: as §1
# ETV2 = biological target: T10, ETV2 (Homo sapiens, UniProt O00321 1-342); conditions: protein: recombinant; tags: N-terminal GST; dsDNA, one strand shown
# T10 sequence: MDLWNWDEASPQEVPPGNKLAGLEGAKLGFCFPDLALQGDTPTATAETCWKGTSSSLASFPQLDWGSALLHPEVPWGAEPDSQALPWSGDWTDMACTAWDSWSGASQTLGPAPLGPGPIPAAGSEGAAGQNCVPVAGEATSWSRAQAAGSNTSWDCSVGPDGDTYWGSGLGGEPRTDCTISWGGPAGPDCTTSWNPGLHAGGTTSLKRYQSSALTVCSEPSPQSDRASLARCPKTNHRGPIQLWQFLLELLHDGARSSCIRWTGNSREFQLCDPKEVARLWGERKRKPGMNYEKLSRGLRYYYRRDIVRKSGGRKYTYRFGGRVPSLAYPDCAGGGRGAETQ
# Outline: as §1
# ELF3 = biological target: T11, ELF3 (Homo sapiens, UniProt P78545 1-371); conditions: protein: recombinant; tags: N-terminal GST; dsDNA, one strand shown
# T11 sequence: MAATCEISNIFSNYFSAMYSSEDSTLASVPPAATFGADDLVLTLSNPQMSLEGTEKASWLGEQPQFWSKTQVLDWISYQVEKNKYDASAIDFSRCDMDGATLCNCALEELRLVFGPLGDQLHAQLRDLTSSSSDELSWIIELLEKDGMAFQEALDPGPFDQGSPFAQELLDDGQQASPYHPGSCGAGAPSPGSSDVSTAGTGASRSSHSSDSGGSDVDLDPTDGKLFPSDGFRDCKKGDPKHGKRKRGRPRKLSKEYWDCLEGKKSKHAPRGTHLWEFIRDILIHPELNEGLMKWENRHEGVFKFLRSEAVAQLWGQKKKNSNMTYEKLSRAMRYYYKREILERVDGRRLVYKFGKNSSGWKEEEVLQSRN
# Outline: as §1
# CRX = CRX (Homo sapiens, UniProt O43186 1-299); conditions: protein: recombinant; tags: N-terminal GST; dsDNA, one strand shown
# CRX, sequence (O43186 whole entry): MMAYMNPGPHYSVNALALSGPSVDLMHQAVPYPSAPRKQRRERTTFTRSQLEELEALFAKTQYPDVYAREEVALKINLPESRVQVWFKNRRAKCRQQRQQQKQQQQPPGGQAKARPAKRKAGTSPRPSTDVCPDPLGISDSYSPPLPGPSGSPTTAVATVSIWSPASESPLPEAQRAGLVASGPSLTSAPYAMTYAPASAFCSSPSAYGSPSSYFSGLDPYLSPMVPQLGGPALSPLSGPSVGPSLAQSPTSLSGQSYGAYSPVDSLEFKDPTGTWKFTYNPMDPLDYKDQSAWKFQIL
# Outline: as §1
# ETV1 = ETV1 (Homo sapiens, UniProt P50549 1-477); conditions: protein: recombinant; tags: N-terminal GST; dsDNA, one strand shown
# ETV1, sequence (P50549 whole entry): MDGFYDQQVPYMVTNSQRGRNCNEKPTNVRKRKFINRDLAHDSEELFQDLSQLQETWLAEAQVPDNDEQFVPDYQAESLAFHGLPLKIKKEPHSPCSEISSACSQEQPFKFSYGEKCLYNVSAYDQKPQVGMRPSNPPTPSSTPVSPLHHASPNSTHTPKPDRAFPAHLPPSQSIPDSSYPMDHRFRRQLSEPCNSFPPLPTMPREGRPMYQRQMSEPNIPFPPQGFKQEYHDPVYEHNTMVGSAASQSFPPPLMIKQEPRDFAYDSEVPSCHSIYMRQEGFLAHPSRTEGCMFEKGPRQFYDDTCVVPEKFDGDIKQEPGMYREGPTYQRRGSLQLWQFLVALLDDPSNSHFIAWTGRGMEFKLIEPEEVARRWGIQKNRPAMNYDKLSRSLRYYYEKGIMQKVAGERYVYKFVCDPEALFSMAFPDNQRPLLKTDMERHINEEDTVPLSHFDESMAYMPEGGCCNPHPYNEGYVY
# Outline: as §1
sequence,measurement,setting,value
TCCGCT,binding signal,FLI1,"2.39 fold enrichment (6-mer frequency, TF over GST control)"
same,binding signal,ELK1,"2.38 fold enrichment (6-mer frequency, TF over GST control)"
same,binding signal,GABPA,"2.06 fold enrichment (6-mer frequency, TF over GST control)"
same,binding signal,ERG,"2.31 fold enrichment (6-mer frequency, TF over GST control)"
same,binding signal,ELF1,"2.11 fold enrichment (6-mer frequency, TF over GST control)"
same,binding signal,EHF,"2.33 fold enrichment (6-mer frequency, TF over GST control)"
same,binding signal,SPI1,"3.26 fold enrichment (6-mer frequency, TF over GST control)"
same,binding signal,SPIB,"2.37 fold enrichment (6-mer frequency, TF over GST control)"
same,binding signal,ELK3,"2.43 fold enrichment (6-mer frequency, TF over GST control)"
same,binding signal,FEV,"2.51 fold enrichment (6-mer frequency, TF over GST control)"
same,binding signal,ETV5,"2.37 fold enrichment (6-mer frequency, TF over GST control)"
same,binding signal,HSF1,"1.51 fold enrichment (6-mer frequency, TF over GST control)"
same,binding signal,SPIC,"2.63 fold enrichment (6-mer frequency, TF over GST control)"
same,binding signal,ELF4,"2.13 fold enrichment (6-mer frequency, TF over GST control)"
same,binding signal,ELK4,"2.01 fold enrichment (6-mer frequency, TF over GST control)"
same,binding signal,ETV2,"2.27 fold enrichment (6-mer frequency, TF over GST control)"
same,binding signal,ELF3,"2.15 fold enrichment (6-mer frequency, TF over GST control)"
same,binding signal,CRX,"1.84 fold enrichment (6-mer frequency, TF over GST control)"
same,binding signal,ETV1,"2.44 fold enrichment (6-mer frequency, TF over GST control)"
